# Laboratory results reported in PubChem BioAssay (NCI).
# The panel holds about 83,000 compounds, 20% with a hit somewhere; the sample as a whole holds those more often.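 Single-concentration screen, 48 h exposure, 96-well plates. Endpoint: percent growth. Below 10 = active.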 Values without a mark were called inactive. The source made the active and inactive calls.
# System: SK-MEL-2 melanoma
# Assay: NCI-60 one-dose screen, 48 h (100 = growth as untreated, 0 = no growth, -100 = all killed)
# Conditions: 10 µM unless noted
row,SMILES,growth
1,O=C1CN(Cc2ccc(C(=O)NO)cc2)C(=O)[C@@H](Cc2ccccc2)N1,112%
2,COc1ncc(-c2ccc3nccc(C#CCCCCC(=O)NO)c3c2)cc1NS(=O)(=O)c1ccc(F)cc1F,-60.7% (active)
3,CCCCCN(CCCCC)CCCCCCCCN1CCCc2ccccc21,89.7%
4,CC1Cc2c(Cl)ncnc2N(C)c2ccc(O)cc21 (centres undefined),27%
5,FC(F)(F)c1ccc2c(c1)Sc1ccccc1N2,106%
6,Cc1ccc2c(n1)C(=O)C(Cl)=C(Nc1ccc(N3CCN(C)CC3)cc1)C2=O,68.4%
7,CCOc1cc(/C=N\NC(=O)N/N=C/c2ccc(O)c(OCC)c2)ccc1O,49.8%
8,C1=C[C@H]2O[C@@H]1c1ccc3[nH]ccc3c12,95.7%
9,CC1(C)CC[C@]2(C(=O)O)CC[C@]3(C)[C@H](CC[C@@H]4[C@@]5(C)CCC(=O)C(C)(C)[C@@H]5CC[C@]43C)[C@H]2[C@H]1OC(=O)C(F)(F)F,-71.8% [100 µM] (active)
10,[2H]C1([2H])CCN(C(=O)C2CC2)c2cc(NS(=O)(=O)c3ccc(-c4cccc(C(N)=O)c4)cc3)ccc21,7.75% (active)
11,CCOC(=O)c1sc2nc(-c3cc(OC)c(OC)c(OC)c3)nc(N3CCOCC3)c2c1C,28.1%
12,O=C1CC(C(F)(F)F)Cc2nc3ccc(Br)cc3cc21 (centres undefined),107%
13,NC(=O)c1cccc(-c2ccc(S(=O)(=O)Nc3ccc4c(c3)N(C(=O)C3CC3)CCC4)cc2)c1,7.54% (active)
14,CC1(C)CC[C@]2(C(=O)O)CC[C@]3(C)C(=CC[C@@H]4[C@@]5(C)C/C(=C/c6cccnc6)[C@H](O)C(C)(C)[C@@H]5CC[C@]43C)[C@@H]2C1,-29.9% [100 µM] (active)
